Compounds without any hit were thinned out: in the full panel of roughly 83,000, 20% have a hit.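 Activity criterion: percent growth below 10, measured after cells in 96-well plates were exposed to a single compound concentration for 48 hours.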 Values without a mark were called inactive. Active and inactive are the calls of the source.
How the values were obtained:
Assay in all cases: NCI-60 one-dose screen, 48 h (100 = growth as untreated, 0 = no growth, -100 = all killed)
DU-145 prostate = settings: 10 µM unless noted
K-562 leukemia = settings: 10 µM unless noted
MALME-3M melanoma = settings: 10 µM unless noted
MDA-MB-231 breast = settings: 10 µM unless noted
RXF 393 renal = settings: 10 µM unless noted
SF-268 CNS = settings: 10 µM unless noted
SF-295 CNS = settings: 10 µM unless noted
SF-539 CNS = settings: 10 µM unless noted
UACC-257 melanoma = settings: 10 µM
M14 melanoma = settings: 10 µM unless noted
HCT-15 colon = settings: 10 µM unless noted
HT29 colon = settings: 10 µM unless noted
SNB-75 CNS = settings: 10 µM unless noted
SNB-19 CNS = settings: 10 µM unless noted
U251 CNS = settings: 10 µM unless noted
PC-3 prostate = settings: 10 µM unless noted
SK-MEL-5 melanoma = settings: 10 µM unless noted
UACC-62 melanoma = settings: 10 µM unless noted
LOX IMVI melanoma = settings: 10 µM unless noted
SK-MEL-28 melanoma = settings: 10 µM unless noted

Row | SMILES | growth (DU-145 prostate) | growth (K-562 leukemia) | growth (MALME-3M melanoma) | growth (MDA-MB-231 breast) [%] | growth (RXF 393 renal) | growth (SF-268 CNS) [%] | growth (SF-295 CNS) | growth (SF-539 CNS) [%] | growth (UACC-257 melanoma) [%] | growth (M14 melanoma) | growth (HCT-15 colon) | growth (HT29 colon) [%] | growth (SNB-75 CNS) | growth (SNB-19 CNS) [%] | growth (U251 CNS) [%] | growth (PC-3 prostate) [%] | growth (SK-MEL-5 melanoma) [%] | growth (UACC-62 melanoma) [%] | growth (LOX IMVI melanoma) | growth (SK-MEL-28 melanoma)
1 | CC(C)(C)OC(=O)N1CCN(S(=O)(=O)/N=C2\NC(=O)NC2=C(Cl)Cl)CC1 | 101% | 12.6% | 80.7% | 80.7 | 70.8% | 97 | 102% | 99.1 | 96.1 | 103% | 10.9% | 106 | 99.9% | 81.1 | 90.6 | 97.5 | 95.9 | 96.3 | 64.3% | 85.7%
2 | Cc1csc(Nc2cccc(Nc3nc(C)cs3)c2)n1 | 83.8% | 60.1% | 84.8% | 79.2 | 91% | 85.2 | 66.2% | 83.8 | 89.7 | 86% | 79.1% | 105 | 97.4% | 82.3 | 83.3 | 77.1 | 44.9 | 66.9 | 74.5% | 84.3%
3 | C=C(C)[C@@H]1CC[C@]2(C)[C@H](CC=C3[C@@H]4CC(C)(C)CC[C@]4(C(=O)NCC#CCN4CCN(C)CC4)CC[C@]32C)[C@@]1(C)CCC#N | 63.4% | -7.15% (active) | 34.6% | 47.8 | 53.7% | 65.4 | 70.5% | 87.7 | 91.3 | -63.7% (active) | 21.4% | 26.8 | 67% | 72.5 | 53.6 | 37.3 | 53.4 | 79 | 12.3% | 96.9%
4 | COc1ccc(-c2nc3cc(Cl)c(Cl)cc3n2CC(=O)N=Nc2c(O)[nH]c3ccc(Cl)cc23)cc1 | -10.9% (active) | 32.1% | -10.1% (active) | 29.8 | -48.2% (active) | 51.8 | 4.56% (active) | 36 | 71.9 | 11.9% | 5.04% (active) | 25 | 57.9% | 36.1 | 17.1 | 37.6 | 38.3 | 38.6 | -58.1% (active) | -21.5% (active)
5 | CN(C)c1ncc(/C=C2\SC(=S)N(Cc3ccccc3Cl)C2=O)s1 | 97.8% | 68% | 109% | 83.9 | 107% | 94.3 | 66.4% | 74.5 | 98.5 | 94.1% | 84.6% | 88.8 | 88.1% | 78.6 | 42 | 91.1 | 101 | 94.6 | 69.2% | 104%
6 | O=S(=O)(Nc1cc(Cl)cc(Cl)c1)c1ccc(-c2cnc(C3CC3)o2)cc1 | 22.3% | 14.4% | 60.4% | 47.5 | 8.4% (active) | 66.6 | 17.4% | 13.7 | 75.1 | 19.9% | 30.9% | 12.1 | -1.98% (active) | 42.9 | 37.4 | 27 | 36.9 | 39.1 | 44.8% | 69.9%
7 | O=c1c2ccccc2nc(COc2ccccc2)n1/N=C/C=C/c1ccccc1 | 104% | 109% | 96.9% | 93.4 | 101% | 97.5 | 102% | 100 | 95.3 | 97.8% | 76.9% | 98.1 | 83.4% | 82.9 | 98.4 | 89.6 | 99.3 | 94.5 | 72.1% | 94.3%
8 | O=S(=O)(Nc1ccc2c(c1)OC(F)(F)O2)c1ccc(-c2cnc(C3CC3)o2)cc1 | 68.6% | 9.69% (active) | 50.2% | 48.1 | 49.5% | 60.6 | 22.6% | 37.8 | 58.9 | 25.4% | 26.2% | 17.2 | 19% | 47 | 32.6 | 45.3 | 38 | 29.4 | 37.7% | 58.3%

— PubChem BioAssay (NCI)
